Screens: PubChem, National Center for Advancing Translational Sciences (NCATS)
Only some compounds are listed: those with a hit (about 7.4% of all), similar ones and a draw of the others.
FLuc modulator: firefly luciferase modulation, counter-screen for miR-21 project | 360,000 compounds, 6.9% hits | AID 588342 | purified FLuc, Km substrates, luminescence inhibition | Potency, µM (series often up to 57.5 µM), without a hit: at the highest dose activity change, negative = inhibition, actives largely listed as inhibitors;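 further: plate controls were vehicle for no effect and reference inhibitor for full effect; nearly all actives have a fitted effect of over 55% in size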
Target sequence (P08659 whole entry, looked up): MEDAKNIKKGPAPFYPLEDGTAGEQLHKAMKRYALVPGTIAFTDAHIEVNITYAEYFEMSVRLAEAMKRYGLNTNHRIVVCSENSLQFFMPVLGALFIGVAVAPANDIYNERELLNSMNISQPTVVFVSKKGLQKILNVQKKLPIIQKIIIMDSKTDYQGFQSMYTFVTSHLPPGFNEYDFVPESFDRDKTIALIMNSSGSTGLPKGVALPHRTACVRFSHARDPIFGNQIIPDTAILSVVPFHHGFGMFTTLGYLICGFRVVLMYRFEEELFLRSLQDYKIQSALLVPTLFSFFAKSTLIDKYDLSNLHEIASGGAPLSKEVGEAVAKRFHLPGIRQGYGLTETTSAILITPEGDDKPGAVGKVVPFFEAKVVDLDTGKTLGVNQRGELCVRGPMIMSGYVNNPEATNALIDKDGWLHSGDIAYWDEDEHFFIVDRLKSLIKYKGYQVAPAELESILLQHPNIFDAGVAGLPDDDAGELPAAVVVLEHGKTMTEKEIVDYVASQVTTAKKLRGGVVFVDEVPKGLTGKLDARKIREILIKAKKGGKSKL
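Biochemical qHTS of compounds, final roughly 60 µM downward over six points, against 10 nM purified firefly luciferase using Km concentrations of substrates (10 uM D-luciferin, 10 uM ATP) in Tris acetate pH 7.5 buffer; luminescence output.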
ELG1 genotox: induces genotoxicity in HEK293T cells with luciferase-tagged ELG1. 330,000 compounds, 1.3% hits. AID 504466. Potency, µM (series often up to 46 µM), for inactives: top-dose activity change, positive = activation, hits mostly activators. HEK293T ELG1-luciferase reporter, luminescence, 16 h; further: % of control where 0% means no effect; nearly all actives have a fitted effect of over 60% in size
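After overnight (16 hr) compound treatment at 37 °C, ELG1-luciferase HEK293T cells were lysed with ONE-Glo; luminescence quantified 30 min later at room temperature.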
NPC1 prom act: NPC1 promoter activation | Potency, µM (top dose mostly 9.22 µM), for the others: at the highest dose activation, usual class: activators | AID 485313 | Huh7 NPC1 promoter luciferase reporter, 24 h | 320,000 compounds, 2.4% hits; further: % of control where 0% means no effect; nearly all actives have a fitted effect of over 60% in size
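Huh7 cells stably carrying NPC1 promoter–luciferase, plated in Opti-MEM with 10% FBS for 2 h, were exposed to compound in DMSO for 24 h at 37 °C; luciferase reagent was added for 10 min and luminescence read.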
Rab9 prom act: activates the Rab9 promoter; Huh7 Rab9 promoter-luciferase reporter, luminescence, 24 h; Potency, µM (highest dose often 9.22 µM), for the others: at the highest dose activation, negative = inhibition, most hits filed as activators; 320,000 compounds, 2.8% hits; AID 485297; further: % of control where 0% means no effect; nearly all actives have a fitted effect of over 60% in size
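Huh7 cells stably carrying a Rab9 promoter-luciferase reporter, 1500 cells per well in OP-MEM I with 10% FBS, treated with compound 24 hours at 37C. Luciferase activity read by luminescence after 10 minutes with Amplite reagent.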
Luc counter: blocks Kinase-Glo luciferase, a counter-screen artifact | AID 1379 | Kinase-Glo luciferase, ATP luminescence, 8 min | Potency, µM (titrated, usually from 38.3 µM), for the others: top-dose activity change, negative = inhibition, most hits filed as inhibitors | 200,000 compounds, 0.28% hits; further: on the % scale 0 is the no-effect control and ±100 the full control effect; nearly all actives have a fitted effect of over 60% in size
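Inhibition of Kinase-Glo luciferase light generation was assessed at 10 uM ATP in pH 7.2 imidazole buffer, with luminescence measured after eight minutes at ambient temperature.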
SMN2 splice up: SMN2 splice variant enhancement; HEK293 SMN2-luciferase splicing reporter, luminescence, 30-36 h; 210,000 compounds, 2.8% hits; Potency, µM (titrated, usually from 46.1 µM), inactives show top-dose activity change, positive = activation, usual class: activators; further: % of control where 0% means no effect; nearly all actives have a fitted effect of over 55% in size
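qHTS luciferase splicing reporter: luminescence rises when SMN2 exon 7 is included in transfected HEK293 cells. Compound exposure lasted 30-36 h at 37C, with 4.5 mM final sodium butyrate as control, followed by a ONE-Glo read.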
* marks the source's active call; other numbers are inactive results; ? = inconclusive; / = no result given; [ ] = dose if it differs, or a comment. The call rests on the fitted dose curve; in most records, active means well fitted curve in the direction sought with a large enough effect; inconclusive means small, poorly fitted or top-dose-only effect, or another doubt; inactive means no such curve, though single readings can be large; an effect the other way counts as inactive or inconclusive. Potency means the concentration at half of the fitted maximal effect.

SMILES | FLuc modulator | ELG1 genotox | NPC1 prom act | Rab9 prom act | Luc counter | SMN2 splice up
O=C(/C=C/c1ccc(Cl)cc1)c1cccnc1 | 21.3µM* | 14.2% | 1.9% | -3.7% | 1.1% | -8.1%
C=CCSC1=N/C(=C\c2sccc2C)C(=O)S1 | -13.0% | -5.9% | -8.1% | 1.5% | -4.1% | 0.4%
Cc1ccc(NC(=O)c2cc3ccccn3n2)cc1F | 2.39µM* | / | / | / | / | /
Clc1ccc(Cc2noc(-c3cccs3)n2)cc1 | 13.5µM* | 6.51µM* | ? | 21.5% | -7.2% | 0.1%
COc1ccccc1/C=N/NC(=O)c1cc2c(OC)c(OC)ccc2[nH]1 | 13.5µM* | 1.0% | -8.6% | -2.0% | / | /
Nn1c(SCC(=O)NC(=O)NCc2ccco2)nnc1-c1ccc(OC(F)F)cc1 | 3.1% | -0.8% | 1.8% | -4.8% | -7.3% | 15.4%
N#Cc1ccsc1NC(=O)C1CCCN1S(=O)(=O)c1cccs1 (centres undefined) | 2.6% | -2.1% | -2.1% | -3.5% | / | /
O=C(N/N=C/c1ccc([N+](=O)[O-])cc1)c1ccc(NS(=O)(=O)c2cccs2)cc1 | 21.3µM* | 1.3% | -0.4% | 6.1% | / | /
O=C(CSc1nc2ccccc2s1)N/N=C/c1ccccc1C(=O)O | ? | ? | 8.1% | 11.1% | / | /
C/C(Cn1nnc([N+](=O)[O-])n1)=N\NC(=O)c1ccccc1O | 10.7µM* | -12.1% | -0.6% | -3.8% | / | /
N/C(=N\OC(=O)c1ccccc1)c1ccncc1 | 19µM* | ? | ? | 2.82µM* | -20.4% | 25.2%
O=C(CSc1nnc(SCc2ccc(Cl)cc2)s1)N/N=C/c1ccccc1C(=O)O | 10.7µM* | 0.2% | 4.0% | 2.2% | / | /
CN(CC(=O)Nc1ccc(F)cc1)C(=O)COC(=O)c1cc(S(=O)(=O)N(C)C)ccc1N1CCCC1 | 0.2% | -0.8% | 1.1% | 1.0% | / | /
CC(=O)c1c(C)[nH]c(C(=O)Nc2ccc(C)cc2Br)c1C | ? | ? | 3.55µM* | 0.891µM* | / | /
CC(C)(O)C#Cc1ccc(C(=O)NC2CCCCC2)s1 | ? | ? | 29.1% | ? | 1.5% | ?
Cc1c(C2=CCN(S(=O)(=O)c3cccc(Cl)c3)CC2)c2ccccc2n1CC(=O)N1CCCC1 | -2.4% | / | / | / | / | -17.5%
COc1cccc(C(=O)NCCSc2ccc(F)cc2)c1 | 19µM* | 17.6% | ? | ? | 0.8% | 12.6µM*
O=C(NCC1CCCO1)c1ccc(Br)c(S(=O)(=O)N2CCOCC2)c1 (centres undefined) | 8.7% | -0.2% | -2.6% | -5.2% | / | /
CC(C)CC(=O)Nc1c(C(=O)N2CCN(c3ccccc3F)CC2)oc2ccccc12 | -14.6% | / | / | / | / | /
COc1ccc(-c2nc(-c3ccncc3)no2)cc1OC | 9.53µM* | 16.4µM* | ? | 26.0% | -15.1% | ?
Cc1cc(C(=O)CSc2n[nH]c(N)n2)c(C)n1-c1cc(F)ccc1F | -3.0%[2.3 µM] | 10.1% | 25.2% | ? | 4.7% | 13.4%
COc1ccc(/C=C2\CCC(C3CCCC3)C2=O)cc1Cn1cccn1 (centres undefined) | ? | 11.9% | -1.4% | -4.5% | 0.4% | -23.2%
CCC(c1nnc(SCc2nc3ccccc3s2)n1Cc1ccccc1)N(C)C (centres undefined) | 16.9µM* | ? | 0.4% | 13.2% | -4.7% | -13.6%
c1ccc(CN2CCN(c3nc4ccccc4s3)CC2)cc1 | 2.69µM* | 9.2µM* | 1.41µM* | 0.708µM* | / | /
Cc1ccc(/C=N/Nc2ccc(C(=O)O)cc2)s1 | 0.536µM* | ? | ? | ? | ? | -98.5%
COc1ccc(NC(=O)CN(C)C(=O)c2cc(-c3ccccc3)nc3ccccc23)cc1 | ? | -31.7% | -1.7% | 0.4% | / | /
CCC1(c2ccccc2)NC(=O)N(CC(=O)N(CC(=O)Nc2ccccc2C(F)(F)F)Cc2ccco2)C1=O (centres undefined) | 1.2% | 1.5% | -0.8% | 0.1% | / | /
CCOC(=O)c1nn(-c2cc(C(=O)OC)cc(C(=O)OC)c2)cc1O | 2.0% | 3.5% | -2.2% | -3.2% | -2.7% | 1.7%
Cc1cc(C)n(-c2ccc(C(=O)Nc3ccc4c(c3)OCO4)cc2)n1 | 13.5µM* | ? | ? | ? | -12.3% | ?
CN(C1CCCCC1)S(=O)(=O)c1cccc2nsnc12 | -0.3% | -4.2% | -3.6% | -1.1% | / | /
